Screening results deposited in PubChem BioAssay by National Center for Advancing Translational Sciences (NCATS).
Compounds with a hit are over-represented: about 6.1% of the library has one in this group of screens.
ATXN viability: Viability Counterscreen for Primary qHTS for Inhibitors of ATXN expression | S2 cells (HEK-293 line with an ATXN2-luciferase reporter) viability, CellTiter-Fluor protease fluorescence, 24 h | Potency, µM (titrated, usually from 56.7 µM), usual class: cytotoxic | 0.49% of 400,000 active; note: nearly all actives have a fitted effect of over 40% in size
ATXN2 expr inh: Primary qHTS for Inhibitors of ATXN expression; HEK-293 ATXN2-luciferase reporter, luminescence, 24 h; Potency, µM (doses to about 57 µM), for inactives: top-dose activity change, negative = inhibition, actives largely listed as inhibitors; 0.72% of 360,000 active; AID 1745845, 2022; note: % is set by controls: 0 for no effect and ±100 for the full control effect; nearly all actives have a fitted effect of over 55% in size
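ATXN2-luciferase reporter cells (luciferase flanked by upstream and downstream ATXN2 gene portions) were treated 24 h at 37 °C with compounds at up to 57 uM. SteadyGlo luminescence gave expression; GF-AFC fluorescence gave viability.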
TGFb SMAD3 inh: qHTS for Inhibitors of TGF-b; HepG2 CAGA-GFP TGF-b/SMAD3 reporter, GFP fluorescence, 18 h; TGF-beta stimulated, 500 pg/mL final; Potency, µM (top dose mostly 46.1 µM), inactives show at the top dose activity, negative = inhibition, usual class: inhibitors; 1.2% of 410,000 active; AID 588855, 2011; note: % is set by controls: 0 for no effect and ±100 for the full control effect; nearly all actives have a fitted effect of over 65% in size
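First, reporter cells (HEPG2 CAGA-GFP) rested 2 h at 37 degrees C. Next, compounds were pinned in and TGF-beta added to 500 pg/mL final. After 18 h, GFP was imaged per cell and summed per well.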
HepG2 viability: qHTS for Inhibitors of TGF-b: Cytotox Counterscreen; HepG2 CAGA-GFP viability, ATP luminescence, 18 h; 0.76% of 410,000 active; AID 588856, 2011; Potency, µM (series often up to 46.1 µM), for inactives: at the highest dose activity change, negative = cytotoxicity, most hits filed as cytotoxic
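HepG2 CAGA-GFP cells (1000/well, DMEM with 1% FBS) received compound, then TGF-beta at 500 pg/mL final, and were incubated 18 hours at 37 degrees C. Viability was read by CellTiter-Glo luminescence. Media-only wells were set as complete cell-killing and DMSO as no toxicity.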
Gal4-VP16 FLuc: VP16 counterscreen qHTS for inhibitors of ROR gamma transcriptional activity | 3.5% of 310,000 active | Drosophila S2 Gal4-VP16 UAS-luciferase, luminescence, 20 h | Potency, µM (series often up to 53.6 µM), for the others: at the highest dose activity, negative = inhibition, most hits filed as inhibitors;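 note: Gal4-VP16 expression switched on by copper sulfate through the metallothionein promoter; % is set by controls: 0 for no effect and ±100 for the full control effect; nearly all actives have a fitted effect of over 50% in size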
RORgamma inh: qHTS for inhibitors of ROR gamma transcriptional activity; Nuclear receptor ROR-gamma (Mus musculus), P51450; Drosophila S2 Gal4-RORgamma UAS-luciferase reporter, 20 h; Potency, µM (series often up to 53.6 µM), inactives show at the top dose activity change, negative = inhibition, actives largely listed as inhibitors; 5.4% of 310,000 active; note: % is set by controls: 0 for no effect and ±100 for the full control effect; nearly all actives have a fitted effect of over 60% in size
Target sequence (P51450 whole entry, looked up, the tested form may be a part): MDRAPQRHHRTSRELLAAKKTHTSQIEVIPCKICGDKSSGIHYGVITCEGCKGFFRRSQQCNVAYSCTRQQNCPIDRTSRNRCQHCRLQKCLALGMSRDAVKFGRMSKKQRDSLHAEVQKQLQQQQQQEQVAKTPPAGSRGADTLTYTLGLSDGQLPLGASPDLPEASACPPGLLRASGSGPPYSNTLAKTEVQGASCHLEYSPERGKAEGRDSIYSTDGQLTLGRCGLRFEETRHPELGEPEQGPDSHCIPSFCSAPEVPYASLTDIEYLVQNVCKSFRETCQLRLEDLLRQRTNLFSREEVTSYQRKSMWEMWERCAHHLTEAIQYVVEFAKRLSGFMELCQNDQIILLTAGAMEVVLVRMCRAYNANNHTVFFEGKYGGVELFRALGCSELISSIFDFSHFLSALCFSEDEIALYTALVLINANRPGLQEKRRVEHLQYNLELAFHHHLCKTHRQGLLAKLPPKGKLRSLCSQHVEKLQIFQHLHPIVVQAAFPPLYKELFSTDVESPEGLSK
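Luciferase reporter read in Schneider cells carrying Gal4-RORγ (mouse) and UAS-Photinus luciferase; cells given compound 1 h before 700 uM copper sulfate induction, then incubated 20 h at ambient temperature.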
Active calls of the source: *; i = inactive; ? = inconclusive; . = no result given; [ ] = dose if it differs, or a comment. Calls come from the whole dose curve; as a rule, active = well fitted curve in the direction sought with a large enough effect; inconclusive = small, poorly fitted or top-dose-only effect, or another doubt; inactive = no such curve, though single readings can be large; an effect the other way counts as inactive or inconclusive. Potency is the fitted concentration of half-maximal effect.

SMILES	ATXN viability	ATXN2 expr inh	TGFb SMAD3 inh	HepG2 viability	Gal4-VP16 FLuc	RORgamma inh
Cc1cccc(C(=O)N/N=C/c2cc(Br)c(Br)o2)c1	?	7%	0%	-32%	?	11µM*
Cc1cc(C)cc(OCC(=O)N/N=C/c2ccc([N+](=O)[O-])o2)c1	?	?	?	-96%	?	8.9µM*
O=C(Oc1ccc(F)cc1)c1nc(SCc2ccc(F)cc2)ncc1Cl	.	.	-2%	-3%	.	.
CC1CCCCC1NC(=S)NC(=O)c1cccs1 (centres undefined)	?	.	?	-20%	13µM*	1.6µM*
CC(=O)NC(C)c1cc(Cl)c2cccnc2c1O (centres undefined)	6.3µM*	7.9µM*	7.1µM*	8.9µM*	.	.
CC(=O)Nc1nc(-c2ccccc2)nc(C)c1C(C)=O	i	4%	-4%	1%	11%	-3%
Cc1ccc(N2C(=O)c3ccccc3C2O)nc1 (centres undefined)	.	.	.	.	?	7.1µM*
CCN(CC)CCNC(=O)c1ccc(Cn2c(SCc3ccccc3)nc3cccnc32)cc1	?	-6%	-4%	-49%	.	.
C[n+]1c2cc(N)ccc2cc2ccc(N)cc21 (tested in a mixture with another compound)	.	3.2µM*	.	.	.	.
C=CCNC(=S)Nc1sc2c(c1C(=O)OCC)CCN(C(=O)OCC)C2	i	-1%	-15%	-27%	6.3µM*	2.5µM*
COc1ccc(N2C(=O)CC(N(CCc3ccc(OC)c(OC)c3)C(=S)Nc3ccccc3)C2=O)cc1 (centres undefined)	?	-20%	4%	-18%	0.79µM*	?
O=c1[nH]c2c(-c3nc(-c4ccc(Cl)cc4)cs3)c(O)cn2c2ccccc12	.	.	0%	-24%	.	.
CC(=O)c1c(NC(=O)c2ccccc2)[nH]c(-c2ccccc2)nc1=S	i	-3%	17%	0%	8.9µM*	3.2µM*
O=C(O)c1ccc(NC(=O)C(c2ccccc2)c2ccccc2)cc1	i	12%	11%	4%	-21%	9%
Cc1ccc(S(=O)(=O)/N=C/c2c(O)ccc3ccccc23)cc1	i	.	-8%	-17%	?	18µM*
CC(=O)Nc1cc(C(=O)N2CC3(C)CC2CC(C)(C)C3)cc2ncn(CCc3ccccn3)c12 (centres undefined)	i	.	.	.	.	.
CCC(C)(C)c1ccc(Oc2cccc(C(=O)O)c2)cc1	i	61%	-1%	0%	?	-26%
Cc1cc2c(nc1C)CCCCN2C[C@H](C)O/N=C1/[C@H]2O[C@@H]2[C@@H](O)[C@H]2[C@H]1CCn1c(=O)n(-c3ccccc3)c(=O)n12	.	.	.	.	-5%[10 µM]	-3%[10 µM]
CCc1ccc(/C=N/NC(=S)NCCc2ccccc2)cc1	i	0%	11%	-16%	?	14µM*
CCn1c(-c2ccccc2F)nc2cc(NC(C)=O)cc(C(=O)N(C)Cc3cn(C)nc3C)c21	i	.	.	.	.	.
CCc1nnc(NC(=O)C2Cc3ccccc3CN2S(=O)(=O)c2cccs2)s1 (centres undefined)	i	18%	1%	-6%	.	-19%[0.365 µM]
OC[C@@H](O)[C@H](O)[C@H](O)[C@@H](O)CO	i	13%	.	.	.	.
CCC(C)[C@H]1CN=C(N)N1CCc1cccc2ccccc12 (some centres undefined)	i	-31%	?	-59%	.	.
C=CCn1c(Sc2ncc([N+](=O)[O-])s2)n[nH]c1=O	30µM*	?	3.5µM*	-105%	4µM*	4.5µM*
CCOC(=O)c1c(C)[nH]c(=S)c(C#N)c1-c1ccc(Cl)cc1	i	.	-6%	-1%	?	11µM*
SMILES	ATXN viability	ATXN2 expr inh	TGFb SMAD3 inh	HepG2 viability	Gal4-VP16 FLuc	RORgamma inh
O=C(Nc1ncccn1)c1ccc([N+](=O)[O-])o1	i	-17%	?	-47%	?	14µM*
CN(C)c1ccc(/C=N/NC(=O)C(O)(c2ccccc2)c2ccccc2)o1	i	-2%	2%	-4%	11µM*	8.9µM*
Cc1ccc(S(=O)(=O)CCC(=O)c2cccc([N+](=O)[O-])c2)cc1	?	?	11µM*	-67%	5µM*	4µM*
O=C1NC[C@@H](Cc2ccc(O)cc2)N(CCc2cccc3ccccc23)C1=O	i	1%	-2%	-8%	-13%	26%
Cc1cc(C)nc(Nc2n[nH]c(-c3ccc(C(C)(C)C)cc3)n2)n1	i	22%[11.3 µM]	18%	4%	5%	10µM*
CC(C)OP(=O)(CP(=O)(OC(C)C)OC(C)C)OC(C)C	i	3%	.	.	.	.
CCn1nnc(NC(=O)CSc2ccc(Cl)cc2)n1	i	-6%	-5%	-29%	10%	1%
O=C(C[n+]1cc(-c2ccc(Cl)cc2)n2c1CCC2)N1c2ccccc2Sc2ccccc21	i	21%	-22%	-35%	-8%	14%
Cc1ccc(/C=C/C(=O)Nc2ccccc2C(N)=O)cc1	i	37%	0%	-17%	?	3.5µM*
COc1cccc(/C=C/c2ccc3ccccc3[n+]2C)c1OC	.	.	0%	-10%	.	.
COc1cc(NC(=S)N2CCN(Cc3ccccc3)CC2)cc(OC)c1	i	3%	?	-2%	?	?
CC(C)(C)CC(C)(C)N1CNC(=S)NC1	i	.	5%	-3%	?	10µM*
CCOn1c(-n2nc(C)cc2C)nc2ccccc2c1=O	i	2%	-1%	-7%	6%	-35%
C=CCc1cccc(/C=N/NC(=O)CNc2cccc3ccccc23)c1O	?	?	?	-100%	1.1µM*	0.56µM*
CC(C)Oc1ccc(F)cc1-c1cc(C(=O)Nc2ccccc2)[nH]n1	i	19%	3%	4%	.	.
Cc1nc(Nc2nc3ccccc3o2)nc2c1CCC2	i	?	14%	-19%	6.3µM*	2.8µM*
NCCCCCc1nnc(SCc2ccc(Cl)cc2Cl)o1	.	.	21%	-51%	5.6µM*	8.9µM*
